Source: ChEMBL document CHEMBL1157539, “Thousands of chemical starting points for antimalarial lead identification” (Nature, 2010)

Assays:
Format in all cases: functional
Plasmodium falciparum [1] = experiment: GSK_TCMDC: Inhibition of Plasmodium falciparum 3D7 in whole red blood cells, using parasite LDH activity as an index of growth. Test compounds present at 2uM
Plasmodium falciparum [2] = experiment: GSK_TCMDC: Inhibition of Plasmodium falciparum Dd2 in whole red blood cells, using parasite LDH activity as an index of growth. Test compounds present at 2uM
HepG2 = experiment: GSK_TCMDC: Percent inhibition of human HepG2 cell line. Test compounds present at 10uM.

| Structure (SMILES) | Inhibition (Plasmodium falciparum [1]) | Inhibition (Plasmodium falciparum [2]) | Inhibition (HepG2) |
| --- | --- | --- | --- |
| Cc1[nH]c(C)c(-c2ccc(-c3ccccc3C(F)(F)F)nc2)c(=O)c1Br | 97% | 96% | 0% |
| CC(C)c1ccc(NC(=O)c2ccc(C(=O)NC3CCN(CC4CCCCC4)C3)cc2)cc1.O=C(O)C(F)(F)F (stereo not drawn) | 93% | 26% | 35% |
| O=C(Nc1ccc2oc(-c3ccc(Br)cc3)nc2c1)c1ccc([N+](=O)[O-])o1 | 92% | 21% | 9% |
| CN(C)CCNc1nccc(N2CCc3ncnc(Nc4ccc(OCc5cccc(F)c5)c(Cl)c4)c3C2)n1 | 100% | 97% | 65% |
| O=C(NC1CC1c1ccccc1)N(CCCn1ccnc1)Cc1csc(-c2ccc(CNCc3ccccc3)cc2)n1.O=C(O)C(F)(F)F (stereo not drawn) | 96% | 20% | 6% |
| Cc1cc(=NN=Cc2ccccc2Cl)c2cc(C(F)(F)F)ccc2[nH]1 | 100% | 75% | 0% |
| Cc1ccc2cc(NC(=O)c3cccc(C(=O)Nc4ccc5nc(C)ccc5c4)n3)ccc2n1 | 92% | 23% | 21% |
| O=C(NCCCCCN1CCC(c2c[nH]c3ccccc23)C1)Nc1ccc(Cl)c(Cl)c1 (stereo not drawn) | 95% | 19% | 28% |
| COc1ccc2c(N/N=C/c3ccc([N+](=O)[O-])cc3)ccnc2c1 | 100% | 98% | 0% |
| CC1(C)OC[C@]2(C)[C@@H](CC[C@]3(C)C4=CC(=O)CCC4CC[C@@H]23)O1 (stereo partly drawn) | 97% | 95% | 0% |
| CCOc1cc(Br)c(C(C)NC(=O)c2ccccc2)cc1OCC (stereo not drawn) | 92% | 10% | 0% |
| CC(=O)Nc1ccc(S(=O)(=O)N(Cc2cccc(Oc3ccccc3)c2)C2CCN(C/C=C(\C)CCC=C(C)C)CC2)cc1 | 100% | 99% | 22% |
| Cc1ccc(NC(=O)c2ccc(N3CCN(c4ccncc4)CC3)cn2)cc1F.O=C(O)C(F)(F)F | 98% | 77% | 2% |
| N#Cc1ccc(C(=O)NC2CCN(CCCCCNC(=O)/C=C/c3ccc(Cl)c(Cl)c3)CC2)cc1 | 98% | 1% | 13% |
| Cc1cc(=O)[nH]c(-n2nc(C)cc2NC(=O)CC(c2ccccc2)c2ccccc2)n1 | 90% | 62% | 42% |
| COc1ccc(CC(=O)Nc2ccc(Nc3nc(C)cc(N4CCCC4)n3)cc2)cc1 | 100% | 65% | 56% |
| CC(C)(C)n1nnnc1C(c1cccnc1)N(Cc1ccccc1)Cc1ccc(Cl)cc1 (stereo not drawn) | 96% | 17% | 0% |
| Cc1cc(CN2C(=O)C(c3ccccc3)(c3ccccc3)N=C2N)c(C(F)(F)F)o1 | 97% | 84% | 11% |
| COc1cc2ncnc(Nc3ccc4nc(Cc5ccccc5)[nH]c4c3)c2cc1OC.Cl | 87% | 28% | 0% |
| CN(C(=O)NCCc1ccccc1)C1CCN(CCCCCNC(=O)/C=C/c2ccc(Cl)c(Cl)c2)CC1 | 93% | 11% | 43% |
| CC(C)Oc1ccc(N2CCN(CCCCNC(=O)c3ccc(NC(=O)c4ccc(Cl)cc4)cc3)CC2)c(OC(C)C)c1 | 100% | 85% | 31% |

| Structure (SMILES) | Inhibition (Plasmodium falciparum [1]) | Inhibition (Plasmodium falciparum [2]) | Inhibition (HepG2) |
| --- | --- | --- | --- |
| O=C(O)C(F)(F)F.O=C1OC(c2ccccc2)(c2ccccn2)CN1C1CCN(Cc2cccn2-c2ccc(Cl)cc2)CC1 (stereo not drawn) | 99% | 98% | 21% |
| COc1ccc2nccc(NC(=O)C3(O)CCC(NCc4ccc5c(c4)NCCS5)CC3)c2n1.Cl (stereo not drawn) | 93% | 64% | 1% |
| O=C(NC1CCN(Cc2ccccc2)C1)c1ccc(Nc2ccc(Br)cc2)nc1.O=C(O)C(F)(F)F (stereo not drawn) | 94% | 21% | 19% |
| COc1ccc2nccc([C@@H](O)CN3CCC(NC(=O)/C=C/c4ccnc5ccccc45)CC3)c2c1 | 91% | 12% | 19% |
| COc1ccc(-c2ccc(NC(=O)c3cccc(Cl)c3)cc2)cc1CN(C)CCO.O=C(O)C(F)(F)F | 89% | 52% | 39% |
| COc1ccc(-n2ccnc2SCC(=O)Nc2cccc(C(F)(F)F)c2)c(OC)c1 | 98% | 88% | 0% |
| O=C(Nc1ccc(F)cc1F)NC1CCN(CCCCCNC(=O)C2CC2c2ccc(Cl)c(Cl)c2)CC1 (stereo not drawn) | 100% | 32% | 41% |
| CN1CCC(Oc2cc(NC(=O)Nc3ccc(-c4ccncc4)c(C(F)(F)F)c3)ccc2Cl)CC1 | 100% | 92% | 30% |
| O=C(/C=C/c1cccc(C(F)(F)F)c1)NCCCCCN1CCC(c2c[nH]c3ccccc23)CC1 | 90% | 14% | 70% |
| CCCCCCNC(=O)C1Cc2c([nH]c3ccc(C)cc23)C2(CCN(CCc3ccccc3)CC2)N1 (stereo not drawn) | 85% | 24% | 31% |
| Cc1ccc(Nc2nc(C)cc(Nc3cccc(NS(C)(=O)=O)c3)n2)cc1 | 96% | 8% | 0% |
| O=[N+]([O-])c1ccc(N/C(=N\c2ccccc2Br)NCCOc2ccccc2)c(O)c1 | 88% | 70% | 6% |
| CCOC(=O)CNC(=O)N1CCN(C(=O)NCC(=O)OCC)CC1 | 93% | 0% | 0% |
| COc1cccc(CN(C(=O)Nc2ccccc2F)[C@H]2C[C@H]3C(=O)Nc4cc(F)ccc4C(=O)N3C2)c1 | 93% | 75% | 0% |
| CC(C)N1CCC(N(Cc2ccc(-c3ccc(C(F)(F)F)cc3)cc2)C(=O)Cn2c(CCc3cccc(F)c3F)nc(=O)c3cccnc32)CC1.O=C(O)C(O)C(O)C(=O)O | 100% | 80% | 100% |
| CCOc1c(CNCCCNc2cc(O)c3ccccc3n2)cc(Br)cc1OC | 80% | 18% | 10% |
| O=C(Nc1ccc(F)cc1)NC1CCN(c2ccnc3ccccc23)C1.O=C(O)C(F)(F)F (stereo not drawn) | 92% | 2% | 9% |
| Cn1ccnc1CCC(=O)Nc1ccc(Cl)cc1C(=O)Nc1ccc(Cl)cc1 | 92% | 3% | 28% |
| O=C(NC1CCCCC1)N(Cc1cccc(-c2ccc(CNCCc3ccccc3)cc2)c1)C1CCN(Cc2ccccc2)CC1.O=C(O)C(F)(F)F | 93% | 93% | 61% |
| CC(C)C[C@@H](/C=N/N1CCOC1=O)NC(=O)[C@H](CC(C)C)NC(=O)c1ccc(F)cc1 | 85% | 72% | 1% |
| CN(C(=O)Cc1ccc(Cl)cc1)C1CCN(CCCCCNC(=O)/C=C/c2ccc(Cl)c(Cl)c2)CC1 | 83% | 16% | 69% |

| Structure (SMILES) | Inhibition (Plasmodium falciparum [1]) | Inhibition (Plasmodium falciparum [2]) | Inhibition (HepG2) |
| --- | --- | --- | --- |
| O=C(NCCN1CCC(c2ccncc2)CC1)c1ccc(Nc2nccc(Nc3ccc(Oc4ccccc4)cc3)n2)cc1 | 100% | 90% | 17% |
| CC(C)NC(=N)NN=Cc1ccc(Cl)c(Cl)c1 | 100% | 12% | 0% |
| Cc1ccc(-n2c(=O)c3cccnc3n2CC(=O)Nc2cccc(C)c2C)cc1 | 96% | 20% | 9% |
| O=C(Nc1ccc(Cl)cc1F)N[C@H]1CCN(CCCCCNC(=O)C2CC2c2ccc(Cl)c(Cl)c2)C1 (stereo partly drawn) | 87% | 0% | 29% |
| COc1cc(NC(=O)N2CCc3ccc(OCCN4CCCCC4)cc32)cc(C(F)(F)F)c1.O=C(O)C(F)(F)F | 100% | 93% | 9% |
| Cl.Oc1ccc(CCCc2cc(Oc3c(I)cc(CCc4ncc[nH]4)cc3I)ccc2O)cc1 | 95% | 7% | 26% |
| CN(C)CCN(Cc1ccccc1)c1ccc([N+](=O)[O-])cc1C(F)(F)F.O=C(O)C(F)(F)F | 96% | 89% | 40% |
| COc1cc(NCC(O)CNc2cc(OC)c3ccccc3n2)nc2ccccc12 | 100% | 93% | 42% |
| CCOc1ccccc1C=CC(=O)Nc1ccc2nc(N3CCN(C)CC3)cc(C)c2c1 | 100% | 91% | 16% |
| O=C(/C=C/c1ccc(Cl)c(Cl)c1)NCCCCCN1CCC(NC(=O)Nc2cc(Cl)cc(Cl)c2)CC1 | 94% | 5% | 98% |
| CCOc1ccc2c(=NN=Cc3cccc(OC)c3OC)cc(C)[nH]c2c1 | 100% | 85% | 4% |
| CCOC(=O)c1[nH]c2cc(Cl)cc(Cl)c2c1/C=C/C(=O)Nc1ccc(-c2cnc(NC(C)=O)[nH]2)cc1 | 100% | 65% | 45% |
| COc1cc(-c2nc(-c3ccccc3)c(-c3ccccc3)[nH]2)ccc1OCCN(C)C | 100% | 100% | 0% |
| CC(C)(CNC(=O)C1CCN(Cc2ccoc2)CC1)c1nc(-c2ccc(Cl)c(O)c2)c(-c2ccncc2)[nH]1.Cl | 93% | 66% | 0% |
| COC1CCC(C(=O)Nc2ccc(-c3cccc(-c4nc5cccc(C)c5[nH]4)c3)cc2)CC1 (stereo not drawn) | 97% | 60% | 89% |
| Br.Oc1cccc2c1CC(NCc1ccccc1)CC2 (stereo not drawn) | 90% | 24% | 4% |
| CCCC1N=C(N)N=C(N)N1c1ccc(Cl)cc1.Cl (stereo not drawn) | 96% | 0% | 14% |
| CN1CCN(CC2(Nc3nccc(NCc4ccc(Cl)cc4Cl)n3)CCCCC2)CC1 | 98% | 58% | 98% |
| NCc1ccc(CNCc2ccc(-c3ccc(-c4nc5cc(F)ccc5[nH]4)cc3)cc2)cc1.O=C(O)C(F)(F)F | 100% | 99% | 12% |
